Shown are actives, neighbours in structure and some others; about 7.8% of the full set was active somewhere.
PD-1 reversal – activators reversing PD-1 mediated T-cell inhibition; activation, % (no concentration beside the values); primary human CD4 T cells, PD-L1 beads, CellTiter-Glo 96 h; 29,000 tested, under 10 active; call rule not given here;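 note: 0% = median vehicle wells and 100% = positive control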
MITF inhib – MITF inhibition. actives 0.28% (n = 37,000). inhibition, % (no concentration beside the values). TRPM1 promoter luciferase, luminescence, 24 h. AID 2240; in the data active = inhibition above about 85%; inconclusive = no clear call, values can overlap the other calls; inactive = below about 68%;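 note: human melanocyte line stably carrying TRPM1 promoter luciferase reporter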
Hedgehog inh – blocks Sonic Hedgehog signaling | Shh-LIGHT2 Gli-luciferase reporter, 30 h | AID 2313 | inhibition, % (no concentration beside the values) | actives 2.1% (n = 22,000);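 active = mean inhibition across valid replicates above about 65%, limit read from the data; inconclusive = mean under the limit, yet half or more replicates past it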;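 note: pathway switched on by Shh-conditioned medium diluted 1 in 25 in low serum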
NOMO-1 viab – STK33 inhibitor candidate reducing NOMO-1 cell viability; AID 2330; actives 7.5% (n = 37,000); inhibition, % (test concentration not listed); NOMO-1 AML viability, CellTiter-Glo luminescence, 72 h; in the data active = inhibition above about 80%; inconclusive = no clear call, values can overlap the other calls
Numbers without * were called inactive.

Results for CCC(C)C1NC(=O)C(CCC(=O)O)N(C)C(=O)C(C(C)C)N(C)C(=O)CNC(=O)C2CCCN2C(=O)C(Cc2ccccc2)NC(=O)C(C(C)CC)OC(=O)C(CCC(=O)O)N(C)C(=O)C(C(C)C)NC(=O)C2CCCCN2C1=O (configuration not stated) ?
PD-1 reversal: 2.1; MITF inhib: 58.5; Hedgehog inh: 100.0*; NOMO-1 viab: 110.1*

What do the screens show for `C[C@H](CO)N1C[C@H](C)[C@H](CN(C)Cc2ccc(Cl)c(Cl)c2)Oc2ccc(NC(=O)Nc3ccccc3)cc2C1=O`?
PD-1 reversal: 0.1; MITF inhib: 17.0; Hedgehog inh: 19.3; NOMO-1 viab: 113.4*

What do the screens show for `C[C@H](CO)N1C[C@H](C)[C@H](CN(C)Cc2ccc(Oc3ccccc3)cc2)Oc2ccc(NC(=O)CCCCCC(=O)Nc3ccccc3N)cc2CC1=O`?
PD-1 reversal: -2.7; MITF inhib: 63.0; NOMO-1 viab: 139.6*

Results for COc1ccc(S(=O)(=O)Nc2cc(C)cc(C)c2)cc1 ?
PD-1 reversal: -0.1; MITF inhib: 41.6; Hedgehog inh: -10.9; NOMO-1 viab: 95.6*

Results for O=C(CSC1=NC(=O)C(c2ccccc2)C(=O)N1)NC1CCCCC1 (configuration not stated) ?
PD-1 reversal: -0.4; MITF inhib: -2.2; Hedgehog inh: 7.4; NOMO-1 viab: 13.0

How did C[C@@H]1CN([C@H](C)CO)C(=O)Cc2cc(NC(=O)CCCCCC(=O)Nc3ccccc3N)ccc2O[C@H]1CN(C)CC1CCCCC1 do in these assays?
PD-1 reversal: 0.1; MITF inhib: -13.4; NOMO-1 viab: 120.4*

How did CCCCC1=NC2(CCCC2)C(=O)N1Cc1ccc(-c2ccccc2-c2nn[nH]n2)cc1 do in these assays?
MITF inhib: 4.5; Hedgehog inh: -20.9; NOMO-1 viab: -7.7

How did COc1c(Cc2ccccc2O)c(O)c(Cc2ccccc2O)c(O)c1C(=O)CCc1ccccc1 do in these assays?
PD-1 reversal: -0.9; MITF inhib: 91.1*; Hedgehog inh: 89.2*; NOMO-1 viab: 106.5*

What do the screens show for `CCCN1C(=O)C(O)(CC(=O)c2ccc(OC)c([N+](=O)[O-])c2)c2cc(Br)ccc21` (configuration not stated)?
PD-1 reversal: -12.4; MITF inhib: 1.5; NOMO-1 viab: 112.9*

Results for CCCCC[C@H](CC(=O)NO)C(=O)N[C@H](C(=O)N1CCC[C@H]1CO)C(C)C ?
MITF inhib: 20.0; Hedgehog inh: -8.5; NOMO-1 viab: 106.9*

Results for C[C@H](CO)N1C[C@H](C)[C@@H](CN(C)Cc2ccc(Cl)c(Cl)c2)Oc2ccc(NC(=O)Nc3ccc(F)cc3)cc2C1=O ?
PD-1 reversal: -5.2; MITF inhib: 39.9; NOMO-1 viab: 53.0

What do the screens show for `O=[N+]([O-])c1ccc(S(=O)(=O)CC(CN2CCOCC2)N2CCOCC2)cc1` (configuration not stated)?
PD-1 reversal: -10.1; MITF inhib: -4.6; NOMO-1 viab: 101.5*

Results for C[C@@H]1CN([C@H](C)CO)C(=O)c2cccc(NC(=O)Nc3ccc4c(c3)OCO4)c2O[C@@H]1CN(C)Cc1ccc(Oc2ccccc2)cc1 ?
MITF inhib: -2.2; Hedgehog inh: -14.5; NOMO-1 viab: 32.4

Results for C[C@H]1CN([C@@H](C)CO)C(=O)Cc2cc(NC(=O)CCCCCC(=O)Nc3ccccc3N)ccc2O[C@H]1CN(C)Cc1ccc(Oc2ccccc2)cc1 ?
PD-1 reversal: 0.1; MITF inhib: 49.4; NOMO-1 viab: 139.9*

How did CCOc1ccc(C(Nc2cccnc2)c2cc(Cl)c3cccnc3c2O)cc1 (configuration not stated) do in these assays?
MITF inhib: 52.6; NOMO-1 viab: 115.0*

Results for CN1C(=O)C(Cc2ccccc2)(c2ccccc2)c2ccccc21 (configuration not stated) ?
PD-1 reversal: -1.8; MITF inhib: -7.5; Hedgehog inh: -68.5; NOMO-1 viab: 48.5

What do the screens show for `Cc1nc(SCC(=O)NCc2ccco2)c2c3c(sc2n1)CCC3`?
PD-1 reversal: -3.2; MITF inhib: -24.4; NOMO-1 viab: 14.1

What do the screens show for `CC(CC(N)=O)OC(=O)c1cc(Cl)cc(O)c1O` (configuration not stated)?
PD-1 reversal: 0.8; MITF inhib: 26.8; Hedgehog inh: -10.4; NOMO-1 viab: 88.0*

What do the screens show for `O=C(O)CCC(=O)N=S(c1ccccc1)c1ccccc1`?
PD-1 reversal: 0.5; MITF inhib: 8.1; Hedgehog inh: -12.3; NOMO-1 viab: 62.9

How did Cc1ccc(S(=O)(=O)N(C)C[C@@H]2Oc3ccc(NC(=O)Nc4ccc(C(F)(F)F)cc4)cc3CC(=O)N([C@H](C)CO)C[C@H]2C)cc1 do in these assays?
PD-1 reversal: 2.2; MITF inhib: 45.3; NOMO-1 viab: 65.9

What do the screens show for `CC(C)(C)NC(=O)c1ccc2c3c(onc13)-c1ccccc1C2=O`?
PD-1 reversal: -5.9; MITF inhib: 29.8; Hedgehog inh: 27.9; NOMO-1 viab: 113.9*

What do the screens show for `COc1ccc(C(=O)CC2(O)C(=O)N(Cc3ccc(C)cc3)c3ccc(Cl)cc32)cc1[N+](=O)[O-]` (configuration not stated)?
PD-1 reversal: -12.9; MITF inhib: 48.1; NOMO-1 viab: 124.0*

What do the screens show for `C=CCn1c(-c2nonc2NC(=O)CC)nc2ccccc21`?
PD-1 reversal: -0.5; MITF inhib: 11.8; Hedgehog inh: -14.3; NOMO-1 viab: -2.3

What do the screens show for `CCCCCCCCC[C@@H](O)CC(=O)CCc1ccc(O)c(OC)c1`?
PD-1 reversal: 1.1; MITF inhib: 2.0; Hedgehog inh: -13.2; NOMO-1 viab: 91.8*

What do the screens show for `COc1ccc(CN(C)C[C@H]2Oc3c(NC(=O)Nc4ccc5c(c4)OCO5)cccc3C(=O)N([C@H](C)CO)C[C@@H]2C)cc1`?
MITF inhib: -14.1; Hedgehog inh: -21.5; NOMO-1 viab: 34.5

What do the screens show for `COC(=O)COc1cccc(NC(=O)c2ccc(NC(=O)c3ccco3)cc2)c1`?
PD-1 reversal: -4.8; MITF inhib: 2.7; NOMO-1 viab: 109.8*

What do the screens show for `O=C(O)C1C2C=CC(C2)C1C(=O)Nc1cccc([N+](=O)[O-])c1` (configuration not stated)?
PD-1 reversal: 2.1; MITF inhib: -0.4; NOMO-1 viab: 12.4

How did OCCOCCN1CCN(C(c2ccccc2)c2ccc(Cl)cc2)CC1 (configuration not stated) do in these assays?
PD-1 reversal: 2.5; MITF inhib: 13.5; Hedgehog inh: 22.6; NOMO-1 viab: 10.4

How did C[C@@H]1CN([C@@H](C)CO)C(=O)Cc2cc(NC(=O)CCCCCC(=O)Nc3ccccc3N)ccc2O[C@@H]1CN(C)Cc1ccc(-c2ccccc2)cc1 do in these assays?
PD-1 reversal: 0.5; MITF inhib: 55.7; NOMO-1 viab: 141.7*

How did CC1=C2CCC(C(=O)O)=CC2C(C(C)C)CC1 (configuration not stated) do in these assays?
PD-1 reversal: -0.3; MITF inhib: -2.4; Hedgehog inh: -24.2; NOMO-1 viab: -1.0

How did C[C@H](CO)N1C[C@H](C)[C@H](CN(C)C(=O)Nc2ccc(F)cc2)Oc2ccc(NC(=O)Nc3ccc(F)cc3)cc2C1=O do in these assays?
PD-1 reversal: -3.9; MITF inhib: -23.4; Hedgehog inh: 106.9*; NOMO-1 viab: 18.3

Results for C=C1CC[C@H]2C(=C)CC[C@@]3(O)C(=C)C(=O)O[C@@H]3[C@@H]12 ?
PD-1 reversal: -15.9; MITF inhib: 7.4; Hedgehog inh: 29.6; NOMO-1 viab: 109.9*

Results for Cc1ccc(S(=O)(=O)Nc2ccc3c(c2)CC(=O)N([C@H](C)CO)C[C@@H](C)[C@H](CN(C)Cc2ccc(Oc4ccccc4)cc2)O3)cc1 ?
PD-1 reversal: -4.1; MITF inhib: 14.2; Hedgehog inh: -22.1; NOMO-1 viab: inconclusive
